Consider 62 compounds from PubChem BioAssay AID1209 (Sanford-Burnham Center for Chemical Genomics, 2008).

The structures appear in SMILES notation. About 810 (0.43%) of roughly 190,000 compounds were called active. No stated cut-off is given here; in the data, active means inhibition above about 50%; inactive means the rest. This excerpt belongs to a sample that is enriched for actives.

For this assay, the target named is Mannose-6-phosphate isomerase (Homo sapiens) (UniProt P34949). Description: MPI enzyme activity inhibition – biochemical, fluorescence intensity, coupled assay, primary screen (AID 1209).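 Further: plate controls were DMSO vehicle for no effect and wells lacking substrate for full effect.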 The following applies: purified PMI enzyme, at 20 µM, hits give high values.
Sequence of Mannose-6-phosphate isomerase (Homo sapiens) (P34949 whole entry, looked up): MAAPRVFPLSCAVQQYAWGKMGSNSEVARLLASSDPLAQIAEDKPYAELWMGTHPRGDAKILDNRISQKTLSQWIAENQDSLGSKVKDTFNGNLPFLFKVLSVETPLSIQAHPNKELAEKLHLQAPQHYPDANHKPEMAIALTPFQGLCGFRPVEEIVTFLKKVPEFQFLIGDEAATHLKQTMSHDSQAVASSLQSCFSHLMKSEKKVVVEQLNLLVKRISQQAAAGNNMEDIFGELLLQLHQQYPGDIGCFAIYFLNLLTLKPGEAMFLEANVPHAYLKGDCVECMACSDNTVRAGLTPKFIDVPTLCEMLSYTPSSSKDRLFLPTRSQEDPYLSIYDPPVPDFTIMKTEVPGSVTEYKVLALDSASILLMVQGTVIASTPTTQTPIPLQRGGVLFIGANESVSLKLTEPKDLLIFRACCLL
For the compound `Nc1ccc2c(c1)OC1(CCCC1)O2`, the inhibition (as a rule, the drop in the measured response relative to a control, in per cent) is 6.1% (inactive).

In the case of `CCOc1cc(C(=S)N2CCOCC2)ccc1O`, the inhibition is 66.8% (active).

For the compound `CCOC(=O)c1c(NC(=O)Nc2ccccc2)sc(C)c1C`, the inhibition is 12.6% (inactive).

Regarding `c1ccc(CC2CCN(Cc3nc(-c4ccccc4)no3)CC2)cc1`, the inhibition is 16.3% (inactive).

For `COc1ccc(OC)c(C2CC(=O)N3CN(c4cccc(Cl)c4C)CSC3=C2C#N)c1` (configuration not stated), the inhibition is 46.9% (inactive).

Take `CCCC1=C(C(=O)OCC)C(/C=C/c2ccccc2)n2ncnc2N1` (configuration not stated): the inhibition is 2.4% (inactive).

As for `Oc1ccc2ccccc2c1C=NC1CCCCC1`, the inhibition is 79.8% (active).

Regarding `COc1ccccc1NS(=O)(=O)c1cc(NC(=O)C2CC2)ccc1N1CCOCC1`, the inhibition was 15% (inactive).

Consider `Cc1cc(OCC(=O)NCc2ccncc2)ccc1Cl`, for which the inhibition is 1% (inactive).

In the case of `Cc1ccc(N2C(=O)CC(SCC(=O)Nc3ccc(S(N)(=O)=O)cc3)C2=O)cc1` (configuration not stated), the inhibition was 16.8% (inactive).

Consider `O=C(c1ccc(CS(=O)(=O)c2ccc(Br)cc2)o1)N1CCN(C2CCCCC2)CC1`, for which the inhibition is -9% (inactive).

With `CCC1=C/C(=C/c2sc3ccccc3[n+]2CC)CC(C)(C)C1`, the inhibition was -60.6% (inactive).

As to `S=C(Nc1ccc2cn[nH]c2c1)Nc1ccc(Cl)cc1Cl`, the inhibition was 55.6% (active).

For the compound `Cc1ccc(OCC(O)Cn2c(=N)n(CCN3CCOCC3)c3ccccc32)cc1` (configuration not stated), the inhibition was -3.6% (inactive).

Turning to `CCS(=O)(=O)Nc1ccc2[nH]c(=O)[nH]c2c1`, the inhibition is 52.1% (active).

With `Cc1ccc(NC(=O)COC(=O)c2ccc3c(c2)C(=O)N(CCc2ccccc2)C3=O)c(C)c1`, the inhibition is 4.6% (inactive).

For the compound `Cc1ccc2sc(C)[n+](CCC(C)S(=O)(=O)[O-])c2c1` (configuration not stated), the inhibition is 1% (inactive).

In the case of `Cc1ccc(O)c(CP(=O)(c2ccccc2)c2ccccc2)c1`, the inhibition is -4.9% (inactive).

For `O=C(c1ccccc1)c1c(O)nc(-c2ccccc2)n(-c2ccccc2)c1=O`, the inhibition is 108% (active).

With `O=c1sc2ccccc2c(=O)n1Cc1ccccc1F`, the inhibition is 89.5% (active).

As for `O=C(Cc1c[nH]c2ccccc12)NC1(C(=O)NC2CCCCC2)CCCCC1`, the inhibition was -4% (inactive).

`NC1=Nc2cccc3cccc1c23`: the inhibition is 12.8% (inactive).

For the compound `O=C(CCCCCC(=O)N(CCO)CCO)N(CCO)CCO`, the inhibition is -2.9% (inactive).

On to `COc1ccc(C2=NN(C(=O)CSc3nnc(C)n3C)C(c3ccco3)C2)cc1` (configuration not stated), for which the inhibition is -23.9% (inactive).

As for `CCS(=O)(=O)c1ccc2c(c1)N(S(=O)(=O)c1ccc(Cl)cc1)CC(C(=O)O)O2` (configuration not stated), the inhibition is -3.9% (inactive).

With `Cc1c(Cc2ccc3c(c2)OCO3)sc(NC(=O)c2ccc3ccccc3c2)c1C(N)=O`, the inhibition was 43.1% (inactive).

As to `Cc1cc(SCC(=O)N/N=C/c2ccc(O)c(O)c2O)c(C)cc1Br`, the inhibition was 79.9% (active).

Turning to `Cc1c(Nc2cc(N3CCCC(C)C3)c3nonc3c2[N+](=O)[O-])c(=O)n(-c2ccccc2)n1C` (configuration not stated), the inhibition was 45.8% (inactive).

Regarding `COc1ccc(C2CC(C(F)(F)F)n3nc(C(=O)NCCCn4ccnc4)cc3N2)cc1OC` (configuration not stated), the inhibition is 41.3% (inactive).

Regarding `CCc1nnc(NC(=O)c2ccc(S(=O)(=O)N3CCN(Cc4ccccc4)CC3)cc2)s1`, the inhibition was -1.5% (inactive).

For `C/C(=N\NC(N)=S)C1C2C3CC4C5CC(C42)C1C53` (configuration not stated), the inhibition was 0.3% (inactive).

Take `COC(=O)c1ccccc1N/C=C1\CCc2c(c(C)nn2-c2ccccn2)C1=O`: the inhibition was 85.2% (active).

Regarding `O=C1Nc2ccccc2C(O)(C(=O)NCc2ccco2)N1c1ccccc1` (configuration not stated), the inhibition was 1.5% (inactive).

`CN(C)c1ccc(NC(=O)Cn2ncn3c(cc4ccccc43)c2=O)cc1`: the inhibition was 22.7% (inactive).

Take `CC(=O)Nc1nc2c(c3c1c(=O)oc1ccccc13)CCCCC2`: the inhibition was -2.8% (inactive).

`O=C(O)CCCC(=O)Nc1cc([N+](=O)[O-])ccc1O`: the inhibition is 9.3% (inactive).

Turning to `CCOc1ccc(NC(=NCc2ccc3c(c2)OCO3)SC2CC(=O)N(c3ccccc3)C2=O)cc1` (configuration not stated), the inhibition was -4.2% (inactive).

In the case of `COCCn1c(SCCN2CCCCC2)nc2ccccc2c1=O`, the inhibition was 3.5% (inactive).

As to `Cc1cccc(C)c1OCc1nnc(NC(=O)CSc2ccc(Cl)cc2)s1`, the inhibition was 9.2% (inactive).

For `OCCC1CN(Cc2cnc(-c3cccc4ccccc34)nc2)CCN1C1CCCCC1` (configuration not stated), the inhibition was 13.3% (inactive).

For the compound `CC1(C)Cc2c(c(N3CCCC3)nc3sc4c(N5CCN(CCO)CC5)ncnc4c23)CO1`, the inhibition was -22.8% (inactive).

In the case of `Cc1ccccc1N1C(=O)CSC1=C(C#N)C#N`, the inhibition is -15.3% (inactive).

On to `O=C(C1CCCN(S(=O)(=O)c2cnc[nH]2)C1)N(CCc1ccccc1)Cc1ccccc1` (configuration not stated), for which the inhibition is 9.1% (inactive).

For the compound `Cc1ccc(Nc2c([N+](=O)[O-])c(=O)n(C)c3ccccc23)cc1`, the inhibition is 3.9% (inactive).

For the compound `Cc1ccc(C2NC(=O)NC3=C2CCc2ccccc23)cc1` (configuration not stated), the inhibition was 10.5% (inactive).

Take `COc1ccc(NC(=O)Nc2ccc3nccnc3c2)cc1`: the inhibition is -6.9% (inactive).

As to `CN1CCN(C(c2cccnc2)c2ccc3cccnc3c2O)CC1` (configuration not stated), the inhibition is 39.6% (inactive).

Regarding `OC1(c2ccccc2)CCN(Cc2ccccc2)CC1`, the inhibition is 57.2% (active).

On to `CSc1nccc(Oc2cccc(C#N)c2)n1`, for which the inhibition is -4.1% (inactive).

For the compound `CCOC(=O)CSc1nc2sccc2c(=O)[nH]1`, the inhibition was 2.3% (inactive).

Take `O=C(COc1ccccc1O)N1CCN(C(=O)c2ccco2)CC1`: the inhibition was 4% (inactive).

In the case of `O=C(/C=C/c1ccccc1)Oc1ccccc1C(=S)N1CCOCC1`, the inhibition was 15.6% (inactive).

As for `CNC(=S)Nc1ccc2nc(C)c(C)nc2c1`, the inhibition was 2.5% (inactive).

For `COC(=O)c1ccc(Sc2ccc(Cl)cc2)c(N)c1`, the inhibition was 9.3% (inactive).

Regarding `CN(C)CCC(=O)c1cccc(Br)c1`, the inhibition was 24% (inactive).

In the case of `Cc1ccc(Nc2cc(-n3nc(C)cc3C)ncn2)c(C)c1`, the inhibition is -0.1% (inactive).

On to `Cc1ccc(Cn2c(C(=O)O)cc3sccc32)cc1`, for which the inhibition is -7.2% (inactive).

For `Cc1cc(N)n(-c2ccccc2C)n1`, the inhibition was 11.2% (inactive).

For the compound `Cc1noc(C)c1C(=O)OCC(=O)NC(=O)NC12CC3CC(CC(C3)C1)C2`, the inhibition is -2.2% (inactive).

As for `Cc1nn(-c2ccccn2)c2c1-c1nc(N)ncc1CC2`, the inhibition was 4.1% (inactive).

Regarding `Cc1ccc2sc(C)[n+](CCCS(=O)(=O)[O-])c2c1`, the inhibition is -3% (inactive).

For the compound `Cc1ccc(C(=O)CC(=O)c2cc(Cl)ccc2O)cc1`, the inhibition was -10.2% (inactive).
